Assay outcomes as filed in PubChem.
Compounds with a hit are over-represented: about 3.5% of the library has one in this group of screens.
mHTT CaM bind – mutant huntingtin-calmodulin interaction inhibitors – biochemical, AlphaScreen, primary screen; AlphaScreen His-mHTT/GST-CaM binding, luminescence; 3.6% of 190,000 active; P42858; AID 1671202, 2021; inhibition, % at 15 µM;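 also: 0% = both proteins with DMSO and 100% = one protein alone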
Pf apPOL inh – Pf-apPOL inhibitors, biochemical, fluorescence; inhibition, % at 10 µM; 0.25% of 210,000 active; AID 1794808, 2022; Recombinant Pf-apPOL, molecular beacon fluorescence, 1.5 h; Plasmodium falciparum apicoplast DNA polymerase (apPOL)
* hit, by the source's call; i = inactive; x = no result shown; ! = not confirmed by another sample. Rule as the data show it: active = inhibition above about 50%; inactive = the rest.

SMILES | mHTT CaM bind | Pf apPOL inh
O=C(O)c1ccc(N2N=C(/C=C/c3ccccc3)CC2c2ccccc2)cc1 (centres undefined) | -26 | 1
CC(=O)C=C(NCCNC(=CC(C)=O)c1ccccc1)c1ccccc1 | x | 2
O=C(c1ccc(F)cc1)N1CCCC2(CC(c3cccnc3)=CO2)C1 (centres undefined) | 28 | 0
CC(C)N(C)C(=O)c1ccccc1N1CCC(NS(=O)(=O)c2ccccc2)CC1 | 7 | 1
O=[N+]([O-])c1ccc2nc(-c3ccccc3)[nH]c2c1 | 11 | 31
O=C(c1ccc([N+](=O)[O-])cc1)N1N=C(c2ccncc2)CC1(O)C(F)(F)F (centres undefined) | 5 | 83*
COCCNc1nc(SCC(=O)c2ccc(O)c(O)c2)nc2ccccc12 | 12 | -2
O=S(=O)(Nc1ccccc1Cl)c1ccc(Br)cc1 | -13 | 1
Cn1c(=O)c2ccnn2c2ccc(C(=O)NCc3ccccc3)cc21 | -2 | 3
O=S(=O)(c1ccc2[nH]c3c(c2c1)CCCCC3)N1CCC2(CC1)OCCO2 | 58* | -1
O=C(NCCN1CCOCC1)c1cccc(F)c1 | -8 | -6
O=C1C2C3C=CC(CC3)C2C(=O)N1c1cc([N+](=O)[O-])ccc1Cl (centres undefined) | 8 | 5
Cc1nc(N2CCOCC2)c2c(C)c(C(=O)Nc3ccc([N+](=O)[O-])cc3C)sc2n1 | 52* | -5
Cc1ccc2oc(C(=O)N3CCCc4ccccc43)cc(=O)c2c1 | 6 | 3
CN(C)S(=O)(=O)Oc1cc2sc(=O)oc2cc1Cl | 19 | -5
CCOc1ccc(CN2CCN(c3ccc([N+](=O)[O-])cc3)CC2)cc1 | 20 | -9
O=C(Nc1cc(Cl)cc(Cl)c1)c1ccc(F)c(S(=O)(=O)NCc2ccccc2)c1 | 0 | 28
O=C1/C(=C/c2ccc(F)cc2F)Sc2ccccc21 | 11 | -5
COc1ccccc1C(=O)N1CCN(C2=NN=C(c3ccccc3)CS2)CC1 | 79* | 1
O=C(O)CC1OC(=O)c2ccccc21 (centres undefined) | 3 | -7
C(=C\CSc1nnc(-c2ccccc2)c(-c2ccccc2)n1)/CSc1nnc(-c2ccccc2)c(-c2ccccc2)n1 | 6 | x
CC(=O)N1c2c(cc(Br)cc2S(=O)(=O)N2CCc3ccccc3C2)CC1C (centres undefined) | 58* | -3
O=C(Nc1ccc(F)c(F)c1)C1CCN(c2cc(C(=O)N3CCCC3)ccn2)CC1 | 6 | -4
CCCOc1ccc(/C=C2/C(=O)ON=C2C)cc1Cl | 58* | 9
Cc1ccccc1-n1nc2c(c1NC(=O)c1ccccc1[N+](=O)[O-])CSC2 | 32 | -6
SMILES | mHTT CaM bind | Pf apPOL inh
Nc1nc2c(nc(N=Nc3c(O)[nH]c4ccccc34)n2C2OC(CO)C(O)C2O)c(=O)[nH]1 (centres undefined) | 63* | x
CC1CCCC(C)N1C(=C(Cl)Cl)C(=C1SCCS1)[N+](=O)[O-] (centres undefined) | 72* | -2
Cc1ccc(C(=O)N2CCc3cc(-c4ccno4)ccc32)cc1 | -7 | -6
COCOCCn1cc(CN2CCS(=O)(=O)N(Cc3ccc(-c4ccc(C)cc4)cc3)C(C)C2=O)nn1 (centres undefined) | -4 | -19
Cc1ccccc1NC(=O)N1CC2CCCN2c2ccccc21 (centres undefined) | 61* | -2
COc1ccc(CN([C@H](C)CO)S(=O)(=O)N(Cc2ccccc2)[C@H](CO)C(C)C)cc1 | 16 | 2
Cc1cc2[nH]c(C(=O)Nc3cccc(Cl)c3C)c(CN3CCOCC3)c2s1 | 36 | 15
O=C(Cc1ccccc1)NC(c1ccccc1)c1ccc2cccnc2c1O (centres undefined) | 100* | i
COc1ccc(C=Nc2ccc(O)cc2)c(OC)c1 | 71* | -7
CC(C)Oc1ccc(-c2nc3s/c(=C\c4cccs4)c(=O)n3n2)cc1 | 2 | 2
CN(C)c1ccc(CN2CCc3nc(N4CCN(c5ncccn5)CC4)ncc3C2)cc1 | 100* | -3
Cc1ccc(NC(=O)CC2Nc3cc(C)c(C)cc3NC2=O)c(Br)c1 (centres undefined) | 64*! | -6
O=c1sc2ccccc2c(Nc2ccc([N+](=O)[O-])cc2)c1[N+](=O)[O-] | 25 | x
O=C(O)CC1(CC(=O)Nc2ccc(N3CCOCC3)c(Cl)c2)CCCCC1 | x | -10
Cc1sc(NC(=O)c2ccc(N3C(=O)CCC3=O)cc2)c(C#N)c1C | -3 | 13
CCN(CC)c1ccc(/C=C2/N=C(c3ccccc3)NC2=O)cc1 | 88* | -5
O=c1oc2cc(Br)c(O)c(Br)c2s1 | 100* | 1
Brc1csc(CN2CCc3ccccc3C2)c1 | -37 | -2
CC(C)Cc1ccc(C(C)C(N)=O)cc1 (centres undefined) | -4 | 1
COc1ccc(NC(=O)N2CCc3cn(CC(C)C)c4cccc(c34)C2)cc1OC | 29 | -1
Cc1cccc(CNc2ccc3cn[nH]c3c2)c1 | 60* | -4
Cc1cc(NC(=O)Cn2cnc3c(nnn3Cc3ccc(F)cc3)c2=O)no1 | 2 | -4
Cc1ccc([C@H]2C[C@@H](O)[C@H](n3cc(C4CC4)nn3)CN2Cc2cccs2)cc1 | -4 | -1
CC(C)NC(=O)N1CCCC(c2cccc(C(=O)NCc3ccco3)c2)C1 (centres undefined) | 25 | -4
Cn1cc(C(=O)NCCc2c[nH]c3ccccc23)c2nn(-c3ccccc3)c(=O)c-2c1 | 36 | -10
SMILES | mHTT CaM bind | Pf apPOL inh
Cc1cs/c(=N\N=C\c2ccc(OCc3ccccc3)cc2)n1N | i | x
CCC1(C)N=C(c2ccc3c(c2)OCO3)CC(c2ccccc2O)N1 (centres undefined) | 83* | -5
C[N+]1(CC(O)COc2ccc(C34CC5CC(CC(C5)C3)C4)cc2)CCCCCC1 (centres undefined) | 91* | -4
Cc1cc(C)c(O)c(N=Cc2cc(Cl)cc([N+](=O)[O-])c2O)c1 | 32 | 0
O=[N+]([O-])C(=C1SCCCS1)C(=C(Cl)Cl)N1CCOCC1 | 32 | -10
COc1ccc(C=Nc2ccc(C)cc2C)cc1O | 7 | 8
COc1ccccc1NCC(O)Cn1c(C)c(C)c2ccccc21 (centres undefined) | 59* | -2
O=CNC(c1ccccc1)c1cccc([N+](=O)[O-])c1 (centres undefined) | 0 | 0
Cc1cc(Br)c(S(=O)(=O)N2CCC(C(N)=O)CC2)cc1C | -23 | -9
Cc1ccc(-n2nc(C)c3c2OC(N)=C(C#N)C3c2c(F)cccc2Cl)cc1 (centres undefined) | 10 | 0
COc1ccc(C2C3=C(CCCC3=O)N=C3c4ccccc4C(=O)C32)cc1OC (centres undefined) | 36 | -3
O=C1Nc2ccccc2C1=Nc1ccc(SC(F)F)cc1 | 6 | x
Cc1cc(OCC(=O)N2N=C3CCCCC3C2(O)C(F)(F)F)ccc1Cl (centres undefined) | 80* | 3
Cc1noc(N)c1C(N)=S | x | 7
Cc1cc(C)cc(S(=O)(=O)NCCC2CCN(C(=O)c3ccccc3)CC2)c1 | 27 | -5
COc1cccc(CN2CCC3(CC2)N=C(c2ccccc2)C(=O)N3)c1 | 58* | 1
CCC(CO)N=Cc1c(O)n(-c2c(Cl)cccc2Cl)c2ccccc12 (centres undefined) | 83* | -1
O=C(NCCc1c[nH]c2ccccc12)C(c1ccccc1)n1cccc1 (centres undefined) | 96* | 2
